# Assay results taken from PubChem BioAssay (NCATS).
# Results filed as inconclusive are left out. Unmarked numbers belong to inactive results. The source made the active and inactive calls. Calls follow the shape of the dose curve; as a rule, active = well fitted cell-killing curve with a large enough effect; inconclusive = small, poorly fitted or top-dose-only effect, or effect the other way; inactive = no such curve, though single readings can be large or run the other way.
# Assay: Quantitative High-Throughput drug screen in 47 multiple myeloma cell lines against the NCATS MIPE library collection: L363_DSMZ cell viability assay (AID 1918984); also: nearly all actives have a fitted effect of over 40% in size
# Details: L363 myeloma viability, CellTiter-Glo ATP luminescence, 48 h; series mostly up to 45.8 µM; viability (% of control): at the top concentration
# Excerpt: PI: Beverly A. Mock Ph.D.
# Laboratory of Cancer Biology and Genetics,
# Center for Cancer Research, National Cancer Institute,
# National Institute of Health, Bethesda, Maryland
# Drug resistance and disease progression are common in multiple myeloma (MM) patients, underscoring the need for new therapeutic combinations. […] We hypothesized that effective combinations would reduce MYC expression and enhance p16 activity. […] These preclinical data identify potentially useful drug combinations for evaluation in drug-resistant MM and reveal potential mechanisms of combined drug sensitivity.
# Described herein is the primary MIPE qHTS used to cherrypick compounds. Validated compounds were then further tested for potential synergistic activiy.
# [1] Peat TJ, Gaikwad SM, Dubois W, Gyabaah-Kessie N, Zhang S, Gorjifard S, Phyo Z, Andres M, Hughitt VK, Simpson RM, Miller MA, Girvin AT, Taylor A, Williams D, D'Antonio N, Zhang Y, Rajagopalan A, Flietner E, Wilson K, Zhang X, Shinn P, Klumpp-Thomas C, McKnight C, Itkin Z, Chen L, Kazandijian D, Zhang J, Michalowski AM, Simmons JK, Keats J, Thomas CJ, Mock BA. Drug combinations identified by high-throughput screening promote cell cycle transition and upregulate Smad pathways in myeloma. Cancer Lett. 2023 Aug 1;568:216284. doi: 10.1016/j.canlet.2023.216284. Epub 2023 Jun 24. PMID: 37356470; PMCID: PMC10408729.
# SEQUENCE No. (e.g., 1, 2, 3, etc.); […] (e.g., Cells, Incubation, Reagent, etc.); VALUE and DESCRIPTION.
# 1; Cells; 5 uL; white, solid bottom 1536-well Greiner assay plate.
# 2; Compounds; 23 nL; Kalypsis pin tool (Wako USA) equipped with a 1536-well pin head to transfer to the assay plates.
# 3; Incubation; 48 hours; 37C incubation.
# 4; Reagent;5uL; CellTiter Glo (Promega).
# 5; Detector; 425V; Luminescence; Viewlux PerkinElmer.
# NOTES (numbers refer to Sequence numbers above)
# 1. The cell-based screening methods employed in this study were like those previously published. Briefly, the corresponding myeloma cell lines were screened in 1,536-well plates with 500 cells, 5-uL per well for inhibition of cell viability (assessed by measuring ATP levels with CellTiterGlo).
# 2. NCATS MIPE 4.0 library of approved and investigational drugs were added using the Kalypsis pin tool. Wells treated with DMSO only for 100% viability and media only for 0% viability were used as controls.
# 3. The assay plates were covered and incubated for 48 hours in a 37C, 5% CO2 incubator with controlled humidity.
# 4. After 48 hours, CellTilter-GloTM luminescent substrate mix (Promega) reagent was added to the assay plate and plates we incubated for 5 min at room temperature.
# 5. Signal was measured as median relative luminescence units on a ViewLux (PerkinElmer) multiplate reader.
# [1] Heske CM, Davis MI, Baumgart JT, Wilson K, Gormally MV, Chen L, Zhang X, Ceribelli M, Duveau DY, Guha R, Ferrer M, Arnaldez FI, Ji J, Tran HL, Zhang Y, Mendoza A, Helman LJ, Thomas CJ. Matrix Screen Identifies Synergistic Combination of PARP Inhibitors and Nicotinamide Phosphoribosyltransferase (NAMPT) Inhibitors in Ewing Sarcoma. Clin Cancer Res. 2017 Dec 1;23(23):7301-7311. doi: 10.1158/1078-0432.CCR-17-1121. Epub 2017 Sep 12. PMID: 28899971; PMCID: PMC6636827.
# Potency is read from the fitted curve at half-maximal effect.
Compound,viability (% of control) [%],Potency
COc1cc2c(c(OC)c1OC)-c1ccc(OC)c(=O)cc1[C@@H](NC(C)=O)CC2,4.53,
CC(C)(C)C(=O)Oc1ccc(S(=O)(=O)Nc2ccccc2C(=O)NCC(=O)O)cc1,93.5,
CN1CCC(=C2c3ccccc3CC(=O)c3sccc32)CC1,,23.5 µM (active)
O=C(C1CCCCC1)N1CC(=O)N2CCc3ccccc3C2C1 (stereo not given),95.9,
Cc1ccc(C(=O)Nc2ccc(S(=O)(=O)O)c3cc(S(=O)(=O)O)cc(S(=O)(=O)O)c23)cc1NC(=O)c1cccc(NC(=O)Nc2cccc(C(=O)Nc3cc(C(=O)Nc4ccc(S(=O)(=O)O)c5cc(S(=O)(=O)O)cc(S(=O)(=O)O)c45)ccc3C)c2)c1,96.2,
CN(CCOc1ccc(NS(C)(=O)=O)cc1)CCc1ccc(NS(C)(=O)=O)cc1,94,
O=C1c2c(O)ccc(O)c2C(=O)c2c(NCCNCCO)ccc(NCCNCCO)c21,,2.35 µM (active)
CC#C[C@]1(O)CC[C@H]2[C@@H]3CCC4=CC(=O)CCC4=C3[C@@H](c3ccc(N(C)C)cc3)C[C@@]21C,,2.64 µM (active)
NC(=O)NO,,5.9 µM (active)
CC(C)NCC(O)COc1ccc(CCOCC2CC2)cc1 (stereo not given),93.3,
CS(=O)(=O)CCNCc1ccc(-c2ccc3ncnc(Nc4ccc(OCc5cccc(F)c5)c(Cl)c4)c3c2)o1,,9.35 µM (active)
Clc1ccc2c(c1)C(N1CCNCC1)=Nc1ccccc1O2,103,
CC(C)NCC(O)c1ccc(O)c(O)c1 (stereo not given),,1.87 µM (active)
C[C@](N)(Cc1ccc(O)c(O)c1)C(=O)O,77.1,
Cn1cnc2c1c(=O)[nH]c(=O)n2C,,7.43 µM (active)
CN(C)C(=O)C(CCN1CCC(O)(c2ccc(Cl)cc2)CC1)(c1ccccc1)c1ccccc1,134,
Cc1ccc(-c2cc(C(F)(F)F)nn2-c2ccc(S(N)(=O)=O)cc2)cc1,83.6,
CN(C)CCCN1c2ccccc2CCc2ccc(Cl)cc21,,16.6 µM (active)
OCCN1CCN(CCCN2c3ccccc3Sc3ccc(C(F)(F)F)cc32)CC1,,7.43 µM (active)
CN(C)c1nc(N(C)C)nc(N(C)C)n1,76.2,

Compound,viability (% of control) [%],Potency
CN1CCN(CCCN2c3ccccc3Sc3ccc(Cl)cc32)CC1,,3.32 µM (active)
CN(C)CCC=C1c2ccccc2C=Cc2ccccc21,103,
Nc1nc2c(ncn2COC(CO)CO)c(=O)[nH]1,,20.9 µM (active)
C[C@@H]1CC(=O)NN=C1c1ccc(NN=C(C#N)C#N)cc1,90.4,
CC(=O)OCC(CCn1cnc2cnc(N)nc21)COC(C)=O,93.8,
CNCCCC12CCC(c3ccccc31)c1ccccc12,,16.6 µM (active)
Clc1ccc(C(c2ccccc2Cl)C(Cl)Cl)cc1 (stereo not given),91,
CN1C(C(=O)Nc2ccccn2)=C(O)c2ccccc2S1(=O)=O,72.9,
O=C(Nc1ccc([N+](=O)[O-])cc1Cl)c1cc(Cl)ccc1O,,1.05 µM (active)
CS(=O)(=O)Nc1ccc([N+](=O)[O-])cc1Oc1ccccc1,92.8,
NS(=O)(=O)c1cc2c(cc1Cl)NCNS2(=O)=O,91.6,
CC1(CN2CCC(n3c(=O)[nH]c4ccccc43)CC2)OCc2ccccc2-n2cccc21 (stereo not given),70.5,
COc1cc2nc(N3CCN(C(=O)c4ccco4)CC3)nc(N)c2cc1OC,,7.43 µM (active)
N[C@@H](Cc1c[nH]c2ccc(O)cc12)C(=O)O,106,
NC(=O)OCC(COC(N)=O)c1ccccc1,97.6,
COc1cc2nc(N3CCN(C(=O)C4COc5ccccc5O4)CC3)nc(N)c2cc1OC (stereo not given),108,
CN1C2CCC1CC(OC(=O)C(CO)c1ccccc1)C2 (stereo not given),98.6,
NC(CO)C(=O)NNCc1ccc(O)c(O)c1O (stereo not given),88.1,
NCCCCCC(=O)O,116,
COC(=O)Nc1nc2ccc(C(=O)c3cccs3)cc2[nH]1,,0.001 µM (active)
